# Kir21 inh: inhibitors of mouse Kir2.1 inward-rectifier potassium channel; HEK293-Kir2.1, FluxOR thallium flux fluorescence; hits give low values; B-score at 10 µM; 0.85% of 310,000 active; AID 1672;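 active = fluorescence ratio B-score at or below minus 3 SD of library scores, with starting-brightness B-score within 2 SD, cut at about -4.2 in these data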;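 note: channel flux triggered by added potassium and thallium sulfate stimulus; B-score of peak minus minimum fluorescence over baseline after thallium stimulus; more negative B-score means stronger Kir2.1 block with less thallium influx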
# TMEM16A act: activates or potentiates the mouse TMEM16A chloride channel. Q8BHY3. HEK293 TMEM16A/YFP-H148Q/I152L, iodide quench fluorescence; hits give low values. B-score at 10 µM. 0.3% of 340,000 active;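 active = fluorescence-ratio B-score plate-corrected deviation score at least 3 library SD below zero, with starting fluorescence score within 5 deviations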;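 note: channel opened by trigger with iodide after compound preincubation; score built on the fluorescence ratio of max minus min over baseline; more negative score means more quench and so TMEM16A activation or potentiation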
# TMEM16A inh: mouse TMEM16A channel inhibition, primary screen | HEK293 TMEM16A/YFP iodide influx fluorescence, ionomycin | normalized B-score (activity score, 25-100; higher = stronger inhibition) at 10 µM | 1.2% of 310,000 active | AID 588511;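 active = ratio plate-corrected score three or more library SD toward inhibition, starting fluorescence score within five deviations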;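 note: score derived from kinetic fluorescence span divided by baseline fluorescence per well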
# KCNK3 inh: human KCNK3 channel inhibition, primary screen | O14649 | CHO-KCNK3 thallium flux, FluxOR fluorescence; hits give low values | B-score at 10 µM | 0.84% of 340,000 active | AID 602410;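 active = B-score under library mean minus 4 SD, starting fluorescence ratio at most library mean plus 5 SD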;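 note: more negative B-score means stronger inhibition of thallium flux through KCNK3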
# KCNK9 block: inhibitors of human KCNK9 two-pore domain potassium channel | Q9NPC2 | HEK293 KCNK9, FluxOR thallium flux fluorescence; hits give low values | B-score at 10 µM | 1.2% of 310,000 active;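 active = ratio B-score over 3 SD below the library mean, with starting fluorescence within 5 SD of its mean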;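 note: negative B-score means less thallium flux so channel inhibition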
# Target sequence (Q9NPC2 whole entry, looked up, the tested form may be a part): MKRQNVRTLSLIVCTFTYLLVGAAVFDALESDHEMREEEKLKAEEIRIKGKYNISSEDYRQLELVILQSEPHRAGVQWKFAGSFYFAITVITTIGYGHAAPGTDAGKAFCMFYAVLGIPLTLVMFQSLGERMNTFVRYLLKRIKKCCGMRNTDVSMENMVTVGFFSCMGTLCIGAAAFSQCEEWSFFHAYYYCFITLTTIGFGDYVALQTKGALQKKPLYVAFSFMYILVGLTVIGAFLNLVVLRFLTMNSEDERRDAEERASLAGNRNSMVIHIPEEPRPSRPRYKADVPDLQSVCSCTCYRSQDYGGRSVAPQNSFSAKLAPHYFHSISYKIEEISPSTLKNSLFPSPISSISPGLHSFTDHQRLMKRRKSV
# KCNK9 inh conf: human KCNK9 inhibitor confirmation; shares compounds with KCNK9 block; HEK293 KCNK9 cells, FluxOR thallium flux fluorescence; inhibition, % at 10 µM; 43% of 4,900 active; AID 492992;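 active = thallium signal inhibited by more than 5 SD of the compound-free buffer control wells, on both duplicate plates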
# Kir2-1 spec: tests whether KCNK9 modulators also affect mouse Kir2.1 | shares compounds with KCNK9 block | Kir2.1 cells, FluxOR thallium flux fluorescence | inhibition, % at 10 µM | 4% of 4,900 active;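 active = thallium signal drop more than 5 SD beyond the mean of the no-compound control wells, seen in both duplicate plates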;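 note: signal is fluorescence rise after thallium addition divided by baseline fluorescence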
# HEK293 Tl ctr: non-induced cell nonspecific activity of KCNK9 modulators. AID 492997. inhibition, % at 10 µM. shares compounds with KCNK9 block. 40% of 4,900 active. non-induced KCNK9-HEK293, FluxOR thallium flux;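 active = thallium signal drop beyond 5 SD of the untreated control mean, on both duplicate plates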
# A number is an active result; 0 = inactive; - = no result given. Most compounds without a hit are left out; they make up all but 3.5% or so of the library.
SMILES,Kir21 inh,TMEM16A act,TMEM16A inh,KCNK3 inh,KCNK9 block,KCNK9 inh conf,Kir2-1 spec,HEK293 Tl ctr
COc1cc(-c2nnc(COc3ccc4ccccc4c3)o2)cc(OC)c1OC,0,0,0,0,0,0,0,0
Brc1ccc(N=Nc2ccc3ccccc3n2)cc1,0,0,0,0,-10,42%,0,82%
Cc1cc(NC(=O)C2CC(=O)N(c3cccc(Cl)c3)C2)no1 (configuration not stated),0,0,0,0,0,-,-,-
Cc1cccc(N2CCN(C(=O)c3ccc4nc(-c5ccco5)c(-c5ccco5)nc4c3)CC2C)c1 (configuration not stated),0,0,0,0,-8.78,45.0%,0,0
CC(=O)Oc1ccc(CC(C(=O)O)N2C(=O)c3ccccc3C2=O)cc1 (configuration not stated),0,0,0,0,0,-,-,-
O=C1[C@@H]2[C@@H]3C[C@@H]([C@H]4ON=C(c5ccc(Cl)cc5)[C@@H]34)[C@@H]2C(=O)N1C1CCCCC1,0,0,0,0,0,0,0,0
O=C(CCOc1ccccc1)Nc1ccnn1C1CCN(CCc2ccccc2)CC1,0,0,0,0,0,-,-,-
CCOc1cccc(CN2CCCC(N3CCc4cc(OC)c(OC)cc4C3)C2)c1O (configuration not stated),0,0,0,0,0,-,-,-
CC1CCC(C(C)C)C(OC(=O)Cn2c(-c3ccccc3)[n+](C)c3ccccc32)C1 (configuration not stated),-7.6,0,100,0,-8.8,64%,74%,0
COC(=O)c1cc(NC(=O)C2(S(=O)(=O)c3ccc(C)cc3)CC2)cc(C(=O)OC)c1,0,0,0,0,0,0,0,0
CCn1ncc(CN2CCCC(C(=O)c3cccc(OC(C)C)c3)C2)c1C (configuration not stated),0,0,0,0,0,0,0,0
CCOc1ccc(Cc2n[nH]c(=S)n2Cc2ccccc2)cc1,0,0,0,0,-15,32%,0,34%
O=C(O)c1cnc(-c2ccccc2)nc1Sc1ccc(Cl)cc1Cl,0,0,100,0,0,0,0,0
CN(c1ccc(Cl)cc1)S(=O)(=O)c1nnc(NC(=O)C(C)(C)C)s1,0,0,0,0,0,-,-,-
CN(NC(N)=O)c1ncc(C(F)(F)F)cc1Cl,0,0,0,0,0,-,-,-
COCCNC(=O)CN(C(=O)Cn1nnc2ccccc21)c1ccc(C)c(F)c1,0,0,0,0,0,0,0,0
Cc1cccnc1NC(=O)CNC(=O)c1cccs1,0,0,0,0,0,-,-,-
Cc1cccc(C(=O)Nc2ccc(C(=O)c3ccccc3)cc2)c1,0,0,0,0,-15,60%,0,27%
CC(C)(C)NC(=S)NC(=O)C12CCC3CC(CC(C3)C1)C2,0,0,0,0,0,0,0,0
O=C(Nc1ccccc1)c1cccc(-c2nnc(-c3ccccc3)o2)c1,0,0,0,0,0,-,-,-
C=C(C(=O)c1ccccc1)C(CC(=O)c1ccccc1)c1ccccc1 (configuration not stated),0,0,100,0,-13,45%,0,44%
Cc1ccccc1NC1=C(C(=O)c2ccccc2)N(C)S(=O)(=O)c2ccccc21,0,0,0,-8.99,-11.9,31.5%,0,37.5%
CC/C(C)=N/Nc1cccc([N+](=O)[O-])c1,0,0,0,0,0,-,-,-
O=C(N/N=C/c1cn(-c2cccs2)nc1-c1ccccc1)c1ccccc1Cl,0,0,0,0,-10,51%,0,0
CC(C)(C)n1nnnc1C(c1cccs1)N1CCCc2ccccc21 (configuration not stated),0,0,0,0,-9.9,0,0,0
SMILES,Kir21 inh,TMEM16A act,TMEM16A inh,KCNK3 inh,KCNK9 block,KCNK9 inh conf,Kir2-1 spec,HEK293 Tl ctr
Cc1cc2c(c(=O)o1)C(c1cccs1)C(C#N)=C(N)O2 (configuration not stated),0,0,0,0,0,-,-,-
CCC(C)(C)n1nnnc1CN(Cc1cccs1)Cc1cc2cc(OC)ccc2[nH]c1=O,0,0,0,0,0,-,-,-
Cc1ccc(C(=O)OC(C)C(=O)c2cc(C)c(C)cc2C)o1 (configuration not stated),0,0,0,0,0,-,-,-
COC(=O)/C(=C/c1ccc2c(c1)c1ccccc1n2C)NC(=O)c1ccccc1,0,0,0,0,-8.6,54%,0,38%
CCN(CC(=O)Nc1c(F)cccc1F)C(=O)Cc1sc(C)nc1-c1ccc(F)cc1,-,0,-,0,-,-,-,-
COc1ccccc1NC(=O)Nc1nnc(C(C)c2ccccc2)s1 (configuration not stated),0,0,0,0,-10,56%,0,24%
Cc1ccc(NC(=O)c2cc(-c3ccccc3)nn2-c2ccccc2)cc1,0,0,0,0,0,0,0,0
COCc1cc(CN2CCCC(C(=O)c3cccc(C(F)(F)F)c3)C2)ccc1OC (configuration not stated),0,0,0,0,0,0,0,0
NC(=O)c1c(NC(=O)c2ccc([N+](=O)[O-])o2)sc2c1CCCC2,0,0,0,0,0,-,-,-
CC(C(=O)Nc1ccc(C(N)=O)cc1)N1C(=O)c2ccccc2S1(=O)=O (configuration not stated),0,0,0,0,0,-,-,-
Cc1ccccc1CN1CCN(c2nc3ccccc3s2)CC1,0,0,0,0,0,0,0,34.0%
O=C(CSc1nncs1)N1c2ccccc2Sc2ccccc21,0,0,0,0,0,-,-,-
N#CCCN(C(=S)NC(=O)c1cccs1)c1ccccc1F,-,0,-,0,-,-,-,-
O=C(COC(=O)c1ccc(Cl)c(S(=O)(=O)N2CCCCCC2)c1)Nc1ccccc1,0,0,0,0,0,0,0,0
Clc1cccc(C2CCN(Cc3nc(CC4CC4)no3)C2)c1 (configuration not stated),0,0,0,0,0,0,0,0
O=S(=O)(c1ccc(F)c(F)c1)N1CCN(CCc2ccccc2)CC1,0,0,0,0,0,0,0,0
N/C(Cc1ccc([N+](=O)[O-])cc1)=N\OC(=O)COc1cccc2ccccc12,0,0,0,0,-8.3,0,0,37%
COc1ccc(OCc2cc(C(=O)NC(C)Cn3cncn3)no2)c(Cl)c1 (configuration not stated),0,0,0,0,0,-,-,-
CCc1ccc(CNC(=O)C2CCCN(S(=O)(=O)N3CC(C)CC(C)C3)C2)cc1 (configuration not stated),0,0,0,0,-8.2,38%,0,0
Oc1ccccc1N1CCN(c2nc(-c3cccs3)nc3ccccc23)CC1,0,0,0,0,-13,40%,0,28%
CCCn1c(SCC(=O)N2c3ccc(F)cc3CCC2C)nnc1-c1ccccn1 (configuration not stated),0,0,0,0,0,-,-,-
COc1cccc(C(=O)NCC(C)(C)SCc2ccc(F)cc2)c1,0,0,0,0,0,0,0,0
